PubChem BioAssay (NCATS)
Where “and” joins values, the source holds several entries; their conditions need not be identical. Identical values can stand only once. Records with an inconclusive call do not appear. Some compounds were tested as several samples or in several runs, with calls that do not always agree. Calls of active or inactive are those of the source. The call rests on the fitted dose curve; in most records, active means well fitted inhibition curve with a large enough effect; inconclusive means small, poorly fitted or top-dose-only effect; inactive means flat fitted curve, though single readings scatter.

What was measured:
N140 = assay: qHTS profiling for inhibitors of Plasmodium falciparum proliferation (AID 504749); further: potency means the concentration at half of the fitted maximal effect; details: P. falciparum in erythrocytes, SYBR Green DNA, 72 h; series mostly up to 28.7 µM
How it was run: (§1)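 Fluorescence of SYBR Green-bound parasite DNA, read at 485/535 nm, served as the growth measure. Infected erythrocytes were cultured with compound 72 h; artemisinin (0.29 uM) and DMSO wells defined the normalization range.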

P93_24 = assay: as above; details: P. falciparum in erythrocytes, SYBR Green DNA, 72 h; series mostly up to 28.7 µM
How it was run: as §1

P94_40 = assay: as above; details: P. falciparum in erythrocytes, SYBR Green DNA, 72 h; series mostly up to 28.7 µM
How it was run: as §1

PAD = assay: as above; details: P. falciparum in erythrocytes, SYBR Green DNA, 72 h; series mostly up to 28.7 µM
How it was run: as §1

PC15 = assay: as above; details: P. falciparum in erythrocytes, SYBR Green DNA, 72 h; series mostly up to 28.7 µM
How it was run: as §1

PC49 = assay: as above; details: P. falciparum in erythrocytes, SYBR Green DNA, 72 h; series mostly up to 28.7 µM
How it was run: as §1

SC27B = assay: as above; details: P. falciparum in erythrocytes, SYBR Green DNA, 72 h; series mostly up to 28.7 µM
How it was run: as §1

TAB109 = assay: as above; details: P. falciparum in erythrocytes, SYBR Green DNA, 72 h; series mostly up to 28.7 µM
How it was run: as §1

TAB113 = assay: as above; details: P. falciparum in erythrocytes, SYBR Green DNA, 72 h; series mostly up to 28.7 µM
How it was run: as §1

TAB165 = assay: as above; details: P. falciparum in erythrocytes, SYBR Green DNA, 72 h; series mostly up to 28.7 µM
How it was run: as §1

W2 = assay: as above; details: P. falciparum in erythrocytes, SYBR Green DNA, 72 h; series mostly up to 28.7 µM
How it was run: as §1

CRL-7250 = normal cell line; assay: Cytotoxic Profiling of Annotated Libraries Using Quantitative High-Throughput Screening (AID 1296008); details: Five cell lines viability, CellTiter-Glo ATP luminescence, 48-72 h; max response: hits give low values; further: potency means the concentration at half of the fitted maximal effect; on max response: on the % scale 0 is the no-effect control and ±100 the full control effect
How it was run: (§2)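 Compounds were pin-transferred onto cells and incubated 48 or 72 hr at 37 degree Celsius, 95% humidity. CellTiter-Glo was added, plates sat 10 min at room temperature, then ATP-coupled luminescence was imaged as the viability read-out.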

HEK293 = assay: as above; details: Five cell lines viability, CellTiter-Glo ATP luminescence, 48-72 h; max response: hits give low values
How it was run: as §2

HaCat [1] = assay: as above; details: Five cell lines viability, CellTiter-Glo ATP luminescence, 48-72 h; max response: hits give low values
How it was run: as §2

KB-3-1 = assay: as above; details: Five cell lines viability, CellTiter-Glo ATP luminescence, 48-72 h; max response: hits give low values
How it was run: as §2

NIH3T3 = assay: as above; details: Five cell lines viability, CellTiter-Glo ATP luminescence, 48-72 h; max response: hits give low values
How it was run: as §2

HACAT [2] = assay: qHTS assay to identify novel small-molecules to repurpose for Merkel cell carcinoma treatment (AID 1296009); details: MCC and control cell lines, CellTiter-Glo viability, 72 h; at 44.8 µM (top of the series) unless noted
How it was run: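 Luminescence from CellTiter-Glo, read 10 min after addition at room temperature, reported viability following a 72 hr, 37 degree celsius treatment with NPC or MIPE compounds in titration; values normalized to plate controls.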

JCK = assay: qHTS profiling for inhibitors of Plasmodium falciparum proliferation (AID 504749); further: potency means the concentration at half of the fitted maximal effect; details: P. falciparum in erythrocytes, SYBR Green DNA, 72 h; series mostly up to 28.7 µM
How it was run: as §1

PC26 = assay: as above; details: P. falciparum in erythrocytes, SYBR Green DNA, 72 h; series mostly up to 28.7 µM
How it was run: as §1
Further: nearly all actives have a fitted effect of over 60% in size.

Cc1cc(=O)c2c(O)c3c(O)cc(=O)c4c3c3c(cc(O)c1c23)C(C)(C)C=4O
active: Potency (N140) 1000 nM | Potency (P93_24) 2240 nM | Potency (P94_40) 2000 nM | Potency (PAD) 2510 nM | Potency (PC15) 3980 nM | Potency (PC49) 7940 nM | Potency (SC27B) 1580 nM | Potency (TAB109) 2240 nM | Potency (TAB113) 1580 nM | Potency (TAB165) 1780 nM | Potency (W2) 1350 nM | Potency (CRL-7250) 3.66 µM and 13.2 µM | Potency (HEK293) 2.59 µM and 3.72 µM | Potency (HaCat [1]) 1300 nM | Potency (KB-3-1) 11.6 µM and 23.5 µM
inactive: outcome (HaCat [1]) | max response (NIH3T3) -0.918% | outcome (HACAT [2])

CCOC(=O)C1=C[C@@H](OC(CC)CC)[C@H](NC(C)=O)[C@@H](N)C1
inactive: max response (CRL-7250) 0.667% | max response (HEK293) -4.58% | max response (HaCat [1]) 1.74% | max response (KB-3-1) 14.9% and 5.96% | outcome (NIH3T3)

CC(C)c1ccc2c(c1)c(SC(C)(C)C)c(CC(C)(C)C(=O)O)n2Cc1ccc(Cl)cc1
inactive: max response (CRL-7250) -29.4% | max response (HEK293) -2.03% | max response (HaCat [1]) -20.8% | max response (KB-3-1) -8.99% | outcome (NIH3T3)

CCOC(=O)c1c(C)n(C)c2ccc(O)cc12
inactive: Potency (JCK) | Potency (P93_24) | Potency (P94_40) | Potency (PAD) | Potency (PC15) | Potency (PC26) | Potency (PC49) | Potency (SC27B) | Potency (TAB109) | Potency (TAB113) | Potency (TAB165) | Potency (W2) | max response (CRL-7250) 3.97% and 0.808% | max response (HEK293) 0.41% and 2.4% | max response (HaCat [1]) 4.97% | outcome (HaCat [1]) | max response (KB-3-1) -7.66% and 1.23% | max response (NIH3T3) -5.37% | outcome (NIH3T3) | outcome (HACAT [2])

CC(S)C(=O)NCC(=O)O (stereo not given)
inactive: Potency (JCK) | Potency (N140) | Potency (P93_24) | Potency (P94_40) | Potency (PAD) | Potency (PC15) | Potency (PC26) | Potency (PC49) | Potency (SC27B) | Potency (TAB109) | Potency (TAB113) | Potency (TAB165) | Potency (W2) | outcome (CRL-7250) | max response (HEK293) -0.0067% and -3.71% | max response (HaCat [1]) -2.01% | outcome (HaCat [1]) | max response (KB-3-1) 5.7% | max response (NIH3T3) 0.885% and -1.07% | outcome (HACAT [2])

Nc1ncn([C@H]2C[C@H](O)[C@@H](CO)O2)c(=O)n1
active: Potency (HEK293) 18.7 µM
inactive: max response (CRL-7250) -5.93% and -8.36% | outcome (HaCat [1]) | max response (KB-3-1) 9.32% | outcome (KB-3-1) | max response (NIH3T3) -24.2% | outcome (HACAT [2])
